# Source: PubChem
# The list is not random: actives were taken first. Their share in the collection is about 6.7%.
# Tcruzi prolif: blocks T. cruzi growth in NIH3T3 culture; inhibition, % at 8.34 µM; 77,000 compounds, 5.9% hits; T. cruzi beta-gal in NIH3T3, GalScreen luminescence, 90 h;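 active = mean inhibition above about 93%, with at least 55% of replicates each passing it, limit read from the data, passing the limit was not always enough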
# Pf Dd2 growth: P. falciparum Dd2 growth inhibition; SYBR Green, 72 h; stronger effect = lower value; activity change, % at 10 µM; 94,000 compounds, 2.3% hits; AID 1159554; in the data active = activity change below about -80%
# C diff growth: blocks growth of Clostridium difficile; Clostridium difficile clinical isolate growth, OD600, 24 h; stronger effect = lower value; growth activity, negative = inhibition, % at 16 µg/mL (by protocol); 86,000 compounds, 0.25% hits; AID 1259249;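 active = mean growth activity at or below -80% and every replicate also at or below -80%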;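 note: 0% = DMSO wells and -100% = levofloxacin 16 µg/mL wells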
# Active calls of the source: *; ? = inconclusive; / = not tested or not shown; ! = repeats disagree.
SMILES,Tcruzi prolif,Pf Dd2 growth,C diff growth
CCS(=O)(=O)N1CC(=O)N2[C@H](CO)[C@H](c3ccc(-c4ccc(C)cc4)cc3)[C@@H]2C1,/,-12,-12
C[C@@H]1CN([C@H](C)CO)C(=O)c2cccc(NC(=O)Nc3ccccc3)c2O[C@@H]1CN(C)Cc1ccc(C(=O)Nc2ccccc2N)cc1,57,-91*,1
COc1ccc([Si](C)(C)[C@H]2[C@H](CC(=O)N(CCO)Cc3ccccc3)O[C@@]3(C(=O)N(C)c4ccccc43)[C@@H]2C)cc1,/,/,7
C[C@@H]1CN([C@@H](C)CO)C(=O)c2cccc(NC(=O)c3nc4ccccc4s3)c2O[C@H]1CN(C)Cc1ccc(C(=O)Nc2ccccc2N)cc1,104*,-91*,/
COc1ccc(S(=O)(=O)N(C)C[C@H]2OCCCC[C@@H](C)Oc3ccc(NC(=O)Nc4ccc(F)cc4)cc3C(=O)N([C@@H](C)CO)C[C@@H]2C)cc1,?,-66,1
Cc1noc(C)c1NC(=O)Nc1ccc2c(c1)CC(=O)N([C@H](C)CO)C[C@H](C)[C@H](CN(C)S(=O)(=O)c1ccc(F)cc1)O2,13,16,7
C[C@H](CO)N1C[C@H](C)[C@@H](CN(C)Cc2ccc(Oc3ccccc3)cc2)Oc2ccc(NC(=O)Nc3ccc(F)cc3)cc2CC1=O,56,-82*,63
COc1ccc(C#Cc2ccc3c(c2)[C@@H]2[C@@H](CCN2C(=O)C2CCC2)[C@H](CO)N3)cc1,/,-87*,51
O=C(O)C[C@H]1C[C@@H]2c3cc(NC(=O)Nc4ccc(F)cc4)ccc3O[C@@H]2[C@@H](CO)O1,-32,11,1
O=C(C1CCCC1)N1CC[C@@H]2[C@H]1c1cc(C3=CCCCC3)ccc1N[C@@H]2CO,/,-92*,6
O=C(C[C@H]1CC[C@@H]2[C@H](COC[C@@H](O)CN2C(=O)c2ccccn2)O1)NC1CCC1,/,5,9
CCCN(C)C[C@@H]1Oc2ncc(Br)cc2C(=O)N([C@H](C)CO)C[C@H]1C,-32,-45,10
CO[C@H]1CN(C)C(=O)c2cc(NS(=O)(=O)c3cn(C)cn3)ccc2OC[C@H](C)N(C)C[C@H]1C,-22,11,-5
CN(C)C(=O)c1ccc(-c2ccc(C3[C@@H]4CN(Cc5ccc6c(c5)OCO6)C[C@H]3N4)cc2)cc1 (stereo partly specified),/,-82*!,-5
CC(C)CC#Cc1ccc2c(c1)O[C@H](CN(C)C(=O)NC(C)C)[C@@H](C)CN([C@@H](C)CO)S2(=O)=O,70,-33,/
COc1cccc(C(=O)Nc2ccc3c(c2)OC[C@H](C)N(CCc2ccccc2)C[C@H](C)[C@H](OC)CN(C)C3=O)c1,36,-61,/
COc1ccccc1S(=O)(=O)Nc1ccc2c(c1)OC[C@H](C)NC[C@H](C)[C@@H](OC)CN(C)C2=O,/,28,-2
COc1ccc(S(=O)(=O)N(C)C[C@H]2OCCCC[C@H](C)Oc3ccc(NC(=O)C4CCCCC4)cc3C(=O)N([C@H](C)CO)C[C@@H]2C)cc1,60,-41,0
COc1ccccc1NC(=O)N1CCCCN2[C@@H](CO)[C@@H](c3ccc(-c4cccc(C)c4)cc3)[C@@H]2C1,69,-83*,-80*
O=C(C[C@@H]1C[C@H]2c3cc(NS(=O)(=O)c4ccc(F)cc4)ccc3O[C@H]2[C@H](CO)O1)NCc1ccc(Oc2ccccc2)cc1,47,-47,/
COc1ccc2c3c([nH]c2c1)[C@@H](CO)N(Cc1ccccc1F)CC31CCN(C(=O)C2CC2)CC1,/,-85*,2
COCC(=O)N1CC2(C1)CN(Cc1ccccc1Cl)[C@@H](CO)c1[nH]c3cc(OC)ccc3c12,/,-37,-1
COc1ccc(S(=O)(=O)N(C)C[C@H]2OCCCC[C@@H](C)Oc3ccc(NC(=O)Nc4ccc(C(F)(F)F)cc4)cc3C(=O)N([C@H](C)CO)C[C@@H]2C)cc1,87,-79,3
COCC(=O)N(C)C[C@@H]1Oc2cc(C#C[C@@H](C)O)ccc2S(=O)(=O)N([C@H](C)CO)C[C@H]1C,32,/,3
CO[C@@H]1CN(C)C(=O)c2ccc(NC(=O)Nc3cccc(F)c3)cc2OC[C@@H](C)N(C(=O)C2CC2)C[C@H]1C,-6,/,/
COc1cccc(NC(=O)N(C)C[C@@H]2OCc3ccccc3-c3c(n(C)c4ccccc34)C(=O)N([C@@H](C)CO)C[C@@H]2C)c1,46,-54,13
CC(C)NC(=O)N1CCCCN2[C@H](CO)[C@@H](c3ccc(C#C[C@@H](C)O)cc3)[C@H]2C1,47,19,1
C[C@@H]1CN([C@H](C)CO)C(=O)c2c(c3ccccc3n2C)-c2ccccc2CO[C@H]1CN(C)Cc1cccc(C(F)(F)F)c1,/,-84*,3
C[C@H]1CCCCO[C@@H](CN(C)CC2CCCCC2)[C@@H](C)CN([C@@H](C)CO)C(=O)c2cc(NC(=O)Nc3cccc4ccccc34)ccc2O1,120,-83*,0
